Source: PubChem
The full list was thinned out, with hits kept by preference.
DUSP3 inh – VHR1 phosphatase inhibitors, primary screen, biochemical, colorimetric, HTS; Dual specificity protein phosphatase 3 (Homo sapiens), P51452; recombinant VHR phosphatase, colorimetric substrate read-out; inhibition, % at 20 µM; 50,000 tested, 0.7% active; AID 1992, 2009; in the data active = inhibition above about 60%
Target sequence (P51452 whole entry, looked up): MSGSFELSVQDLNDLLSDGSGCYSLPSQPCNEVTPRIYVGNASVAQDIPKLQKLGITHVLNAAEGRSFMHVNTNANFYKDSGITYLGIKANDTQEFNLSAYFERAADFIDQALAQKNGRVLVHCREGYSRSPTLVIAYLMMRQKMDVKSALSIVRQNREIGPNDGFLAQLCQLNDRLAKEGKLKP
Numbers stand for hits; 0 = inactive.

SMILES	DUSP3 inh
CC1(C)CC(=O)C2=C(C1)Nc1ccccc1N(C(=O)c1ccccc1)C2c1ccc([N+](=O)[O-])o1 (stereo unspecified)	0
CCOC(=O)c1c(NC(=S)Nc2ccc(C)cc2)sc2c1CCN(Cc1ccccc1)C2	68
O=C(Nc1cc(C(F)(F)F)ccc1Cl)c1ccccc1I	0
CCOc1cc(/C=N/O)ccc1OCc1ccc(Cl)cc1	116
Cc1ccc(COc2ccc3c(c2)oc(=O)c2ccccc23)cc1	0
COc1cc(C2CC(=O)Nc3c2cc(Br)c2ccccc32)cc(OC)c1OC (stereo unspecified)	0
Cn1/c(=N/N=C/c2ccncc2)sc2ccccc21	0
O=C1C2C3C=CC(C2C(=O)N1Cc1ccccc1)C1C(=O)N(Cc2ccccc2)C(=O)C31 (stereo unspecified)	0
CCOC(=O)C1=C(O)/C(=C/c2ccc(O)cc2)SC1=Nc1ccccc1	0
CCOC(=O)c1ccc(N2C(=O)C=CC2=O)cc1	0
CN(C)c1ccc(C2Nc3ccc(C(=O)c4ccccc4)cc3NC3=C2C(=O)CCC3)cc1 (stereo unspecified)	0
N#Cc1c(-c2ccccc2)cc(-c2ccccc2Cl)c(C#N)c1N	0
COc1ccc(C2CC(=O)C3=C(C2)Nc2ccccc2NC3c2ccccc2Cl)cc1 (stereo unspecified)	0
CCOC(=O)c1c(NC(=O)CSc2nccn2C)sc2c1CCCC2	0
NC1=NC(=O)/C(=C\c2ccc(-c3ccc([N+](=O)[O-])cc3)o2)S1	77
COC(=O)CN1C(=O)/C(=C\c2ccc(C)cc2)SC1=S	0
O=C(Nc1cccc(Br)c1)C1C2CCC3C(CCC21)C3(Cl)Cl (stereo unspecified)	0
C=CCN1C(=O)/C(=C\c2ccc(-c3ccccc3Cl)o2)SC1=S	0
CC(=O)c1ccc(N2C(=O)C=CC2=O)cc1	84.0
O=C(O)C(Cc1ccccc1)N1C(=O)/C(=C/c2ccc(F)cc2)SC1=S (stereo unspecified)	0
O=C(O)c1cc(-c2cn[nH]c2-c2ccccc2)nc2ccc3ccccc3c12	110
Cc1ccc(S(=O)(=O)N/N=C/c2ccc(-c3ccc([N+](=O)[O-])cc3Cl)o2)cc1	0
COc1ccc(Br)cc1C=NN1CCN(Cc2ccccc2)CC1	0
O=C1S/C(=C\c2ccc([N+](=O)[O-])cc2)C(=O)N1Cc1ccccc1	0
COC(=O)CN1C(=O)/C(=C\c2ccc(Cl)cc2)SC1=S	0
SMILES	DUSP3 inh
CCc1ccc(-n2c(C)cc(/C=N/NC(=O)c3ccncc3)c2C)cc1	87
Cc1nc(N)sc1-c1csc(Nc2ccccn2)n1	0
CC1=CC(=NS(=O)(=O)c2ccc(C)cc2)C=C(C)C1=O	0
CCN(CC)C(=O)c1sc(NC(=O)c2ccc(C)c(C)c2)c(C(=O)OC)c1C	0
COc1ccc(/C=C2\SC(=S)N(CCS(=O)(=O)O)C2=O)cc1	67
CCOC(=O)c1c(NC(=S)Nc2ccccc2)sc2c1CCCCC2	0
O=C(Nc1cccc2ccccc12)C1(c2ccccc2)CC1(Cl)Cl (stereo unspecified)	117.7
O=C(NCc1ccc2c(c1)OCO2)c1ccc(F)cc1	0
CC(C)c1ccc(/C=C/C(=O)NCc2cccnc2)cc1	0
O=C1C2C3C=CC(C2C(=O)N1C1CCCCC1)C1C(=O)N(C2CCCCC2)C(=O)C31 (stereo unspecified)	105.9
CCOc1cc(C2C(C(=O)OCC3CCCO3)=C(C)NC3=C2C(=O)CCC3)cc([N+](=O)[O-])c1O (stereo unspecified)	0
CS(=O)(=O)N1CCN(C(=O)COc2ccc(Cl)cc2)CC1	0
O=C(/C=C/c1ccc(-c2ccccc2[N+](=O)[O-])o1)Nc1ccc(O)c(-c2nc3ccccc3o2)c1	0
CC1=C(C(N)=O)C(C2CCCCC2)C(C#N)=C(N)O1 (stereo unspecified)	0
COc1ccc(/C=C2\C(=O)NC(=S)N(c3cccc(Br)c3)C2=O)cc1	0
COc1cccc(N2C(=O)CC(N3CCN(C/C=C/c4ccccc4)CC3)C2=O)c1 (stereo unspecified)	0
C=CCOc1ccc(/C=C2/C(=O)NC(=S)N(CC=C)C2=O)cc1OCC	0
O=C1c2ccccc2C(=O)N1CSc1nnc(SCN2C(=O)c3ccccc3C2=O)s1	0
CCOc1ccc(C(=O)Nc2cc(=O)n(C)c(=O)n2C)cc1	0
O=C1CC(c2ccc(F)c(F)c2)c2cc(Br)c3ccccc3c2N1 (stereo unspecified)	0
O=C(O)C(Cc1ccccc1)N1C(=O)/C(=C/C=C/c2ccccc2)SC1=S (stereo unspecified)	92
NC1=NC(=O)/C(=C\c2ccc(-c3cccc(C(=O)O)c3)o2)S1	0
CCCC(=O)Nc1ccc(NC(=O)c2cccc3c(Br)cccc23)cc1	0
Cc1cc(NS(=O)(=O)c2ccc(Nc3nc(-c4ccccn4)cs3)cc2)no1	0
COc1cc(C(=O)O)cc(OC)c1OC(=O)c1cc(C)c(C)o1	0
CCN1C(=O)/C(=C/c2ccoc2)C(=O)NC1=S	93
O=[N+]([O-])c1ccc(C2Nc3ccc([N+](=O)[O-])cc3C3C=CCC32)cc1 (stereo unspecified)	0
O=C(O)c1cc(-c2cccc([N+](=O)[O-])c2)nc2ccccc12	0
O=C(COc1ccc2ccccc2c1)N1CCN(C2CCCC2)CC1	0
